Legend:
[1] = system: CLZ3 (HCA2 human fibroblast dual HR-NHEJ reporter); test: NHEJ repair efficiency (GFP+ cells) relative to control (log10 fold); higher = more non-homologous end joining; details: 5 µM; doxycycline 0.5 ug/mL
[2] = system: CLZ3 (HCA2 human fibroblast dual HR-NHEJ reporter); test: HR repair efficiency (tdTomato+ cells) relative to control (log10 fold); higher = more homologous recombination; details: 5 µM; doxycycline 0.5 ug/mL
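Throughout, for HR repair efficiency (tdTomato+ cells) relative to control: compound given one day before doxycycline, which switches on I-SceI endonuclease expression to create double-strand breaks within the integrated reporter.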
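Throughout, for NHEJ repair efficiency (GFP+ cells) relative to control: compound given one day ahead of doxycycline, which switches on I-SceI endonuclease to cut the chromosomally integrated reporter and create DSBs.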

SMILES	NHEJ repair efficiency (log10) [1]	HR repair efficiency (log10) [2]
Cc1c(S(=O)(=O)O)oc2c1C(=O)C(=O)c1c-2ccc2c1CCCC2(C)C [Tanshinone Iia Sodium Sulfonate]	0.0248	0.126
OCCc1ccc(O)cc1 [Tyrosol]	0.117	0.306
C=C1CC[C@H]2C(=C)CC[C@H]3C(=C)C(=O)O[C@@H]3[C@@H]12 [Dehydrocostus Lactone]	-0.02	0.03
C[C@@H]1O[C@@H](Oc2c(-c3ccc(O)c(O)c3)oc3cc(O)cc(O)c3c2=O)[C@H](O)[C@H](O)[C@H]1O [Quercitrin]	-0.0507	0.0282
COC(=O)C1=CO[C@@H](O[C@@H]2O[C@H](CO)[C@@H](O)[C@H](O)[C@H]2O)[C@H]2[C@@H]1[C@H](O)C[C@]2(C)OC(C)=O [8-O-Acetyl Shanzhiside Methyl Ester]	-0.0953	-0.109
COc1cc2c(c(O)c1OC)-c1c(cc(OC)c(OC)c1OC)C[C@@H](C)[C@@H](C)C2 [Schisanhenol]	-0.161	-0.0391
COc1ccc([C@@H]2OC[C@H]3[C@@H]2CO[C@@H]3c2ccc3c(c2)OCO3)cc1OC [Fargesin]	0.0593	0.116
C[C@@H]1CC[C@]2(C(=O)O)CC[C@]3(C)C(=CC[C@@H]4[C@@]5(C)CC[C@H](O)[C@@](C)(CO)[C@@H]5CC[C@]43C)[C@@H]2[C@]1(C)O [Rotundic Acid]	-0.0308	0.0236
COc1cc(C[C@H](C)[C@H](C)Cc2ccc3c(c2)OCO3)ccc1O [Anwuligan]	0.0149	0.0747
CC(C)=CC/C=C(\C)[C@H]1CC[C@]2(C)[C@@H]1[C@H](O)C[C@@H]1[C@@]3(C)CC[C@H](O[C@@H]4O[C@H](CO)[C@@H](O)[C@H](O)[C@H]4O[C@@H]4O[C@H](CO)[C@@H](O)[C@H](O)[C@H]4O)C(C)(C)[C@@H]3CC[C@]12C [Ginsenoside Rg5]	0.0582	0.0507
O=C(O[C@@H]1Cc2c(O)cc(O)cc2O[C@H]1c1cc(O)c(O)c(O)c1)c1cc(O)c(O)c(O)c1 [(-)Gallocatechin gallate]	-0.12	0.0198
O=C(/C=C/C=C/c1ccc2c(c1)OCO2)N1CCCCC1 [Piperine]	0.0542	0.0832
CC(=O)O[C@@H]1C[C@@]23C[C@@]24CC[C@H](O[C@@H]2OC[C@@H](O)[C@H](O)[C@H]2O)C(C)(C)[C@@H]4CC=C3[C@]2(C)C[C@@H]3OC4(C[C@@H](C)[C@@H]3[C@@]12C)OC(O)C1(C)OC41 (stereo partly specified) [Cimicifugoside]	0.0323	0.0562
Nc1ncnc2c1ncn2[C@@H]1O[C@H](CO)C[C@H]1O [Cordycepin]	0.007	-0.139
O=C(O)CCC(=O)O [Succinic acid]	0.006	0.102
CC[C@H](CC[C@@H](C)[C@H]1CC[C@H]2[C@@H]3CC=C4C[C@@H](O)CC[C@]4(C)[C@H]3CC[C@]12C)C(C)C [β-Sitosterol]	0.038	0.098
O=C(/C=C/c1ccc(O[C@@H]2O[C@H](CO)[C@@H](O)[C@H](O)[C@H]2O)cc1)c1ccc(O)cc1O [Isoliquiritoside]	-0.17	-0.232
O=C(/C=C/c1ccc(O)c(O)c1)O[C@@H]1CC(O)(C(=O)O)C[C@@H](OC(=O)/C=C/c2ccc(O)c(O)c2)C1O (stereo partly specified) [Isochlorogenic acid A]	0.0485	0.0109
COC(=O)C1=CO[C@@H](O[C@@H]2O[C@H](CO)[C@@H](O)[C@H](O)[C@H]2O)[C@@H]2[C@@]3(C)O[C@H]3[C@@H](O)[C@]12O [Sesamoside]	-0.0395	-0.1
O=C(/C=C/c1ccc(O)cc1)OC[C@H]1O[C@@H](Oc2c(-c3ccc(O)cc3)oc3cc(O)cc(O)c3c2=O)[C@H](O)[C@@H](O)[C@@H]1O [Tiliroside]	-0.00145	-0.0226
C=C(C)[C@@H]1CC[C@]2(C(=O)O)CC[C@]3(C)[C@H](CC[C@@H]4[C@@]5(C)CC[C@H](O)C(C)(C)[C@@H]5CC[C@]43C)[C@@H]12 [Betulinic acid]	0.0052	0.0512
CC(CC(=O)C[C@@H](C)[C@H]1CC(=O)[C@@]2(C)C3=C(C(=O)C[C@]12C)[C@@]1(C)CC[C@H](O)C(C)(C)[C@@H]1C[C@@H]3O)C(=O)O (stereo partly specified) [Ganoderic Acid B]	0.0835	0.0793
O=c1cc(-c2ccc(O)cc2)oc2cc(O)c([C@@H]3O[C@H](CO)[C@@H](O)[C@H](O)[C@H]3O)c(O)c12 [Isovitexin]	0.0409	0.0479
